For experiment [1], the target named is Thyrotropin-releasing hormone receptor (Homo sapiens) (UniProt P34981). The experiment is described as follows: qHTS assay to identify small molecule agonists of the thyrotropin-releasing hormone receptor (TRHR) signaling pathway (AID 1346891; calls by dose curve;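 note: HEK293 cells expressing TRHR with calcium dye readout; series mostly up to about 58 µM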). In a few lines: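 In 1536-format, 1500 TRHR-Hek293 cells per well grew 18 h, took up calcium dye for 2 h at 37 °C, received compound, and were read kinetically; 15-point titrations, triplicates.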
Sequence of Thyrotropin-releasing hormone receptor (Homo sapiens) (P34981 whole entry, looked up): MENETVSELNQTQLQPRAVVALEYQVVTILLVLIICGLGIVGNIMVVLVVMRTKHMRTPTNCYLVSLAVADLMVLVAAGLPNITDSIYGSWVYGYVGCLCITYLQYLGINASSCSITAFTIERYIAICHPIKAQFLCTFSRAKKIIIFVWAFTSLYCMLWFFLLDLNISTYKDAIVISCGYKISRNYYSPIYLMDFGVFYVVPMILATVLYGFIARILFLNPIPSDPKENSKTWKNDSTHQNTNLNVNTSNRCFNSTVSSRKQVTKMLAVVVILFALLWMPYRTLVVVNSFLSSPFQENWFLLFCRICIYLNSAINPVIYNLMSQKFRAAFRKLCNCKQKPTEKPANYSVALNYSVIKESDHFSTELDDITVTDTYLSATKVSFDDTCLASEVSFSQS
(In general: Quantitative high-throughput screening tests each substance at several concentrations.)

Experiment [2] is described as follows: Human pregnane X receptor (PXR) small molecule agonists, qHTS cell viability counter screen (AID 1346977). Note: nearly all actives have a fitted effect of over 50% in size. A digest of the protocol: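 Readout is CellTiter-Fluor fluorescence from PXR-Luc HepG2 cells. Plated cells rested 5hr, then were treated with compounds for 24hr at 37C and 5% CO2, with reagent present during the last hour.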
Experiment [3] can be described thus: Caspase-3/7 induction in HepG2 cells by small molecules, qHTS assay (AID 1346978). Note: nearly all actives have a fitted effect of over 15% in size. A digest of the protocol: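 Caspase-3/7 induction was measured by Caspase-Glo 3/7 luminescence (30 min, room temperature) after a 17 hr compound exposure of wild-type HepG2 cells seeded at 2,000 per well and pre-incubated 5 hr.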
Experiment [4] in a line: Caspase-3/7 induction in CHO-K1 cells by small molecules, qHTS cell viability counter screen (AID 1346979). Note: nearly all actives have a fitted effect of over 35% in size. Note: potency is the fitted concentration of half-maximal effect. In a few lines:
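To flag cytotoxic compounds, treated CHO-K1 wild-type cells were given CellTiter-Fluor at 16hr and read fluorescently after 1hr at 37C; the caspase-3/7 luminescence was measured in these same wells.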

A short description of experiment [5]: Caspase-3/7 induction in CHO-K1 cells by small molecules, qHTS assay (AID 1346980). Note: nearly all actives have a fitted effect of over 15% in size. A digest of the protocol:
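Luminescent Caspase-Glo 3/7 read (30min, room temperature) quantified apoptosis induction. Cells were wild-type CHO-K1, treated with compound for 17hr at 37 C and 5% CO2.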

Experiment [6] in a line: Caspase-3/7 induction in HepG2 cells by small molecules, qHTS cell viability counter screen (AID 1346981). Note: series mostly up to about 92 µM; nearly all actives have a fitted effect of over 30% in size. In a few lines:
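Wild-type HepG2 cells, 2,000/well, settled 5 hr at 37 C, 5% CO2 before compound addition. Viability read by CellTiter-Fluor fluorescence, reagent added after 16 hr compound exposure, then 1 hr at 37C, in the same wells as the caspase read.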

Experiment [7] has as its target Nuclear receptor subfamily 1 group I member 2 (Homo sapiens) (UniProt O75469). The experiment is described as follows: Human pregnane X receptor (PXR) small molecule agonists, qHTS assay (AID 1346982). Note: nearly all actives have a fitted effect of over 35% in size. Note: potency is the fitted concentration of half-maximal effect. In a few lines:
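PXR-Luc HepG2 reporter cells (CYP3A4-driven luciferase) in 5% charcoal-stripped FBS medium, plated 5 h before compound addition, then treated 24 h at 37C. Luciferase read by ONE-Glo luminescence after 30 min at room temperature.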

The target in experiment [8] is Nuclear receptor subfamily 1 group I member 2 (Rattus norvegicus) (UniProt Q9R1A7). In words: Rat pregnane X receptor (rPXR) activation by small molecules, qHTS assay (AID 1346983). Note: nearly all actives have a fitted effect of over 20% in size. Conditions: rPXR luciferase reporter cells, One-Glo luminescence, 24 h; max activation: stronger effect = higher value. A digest of the protocol: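 Luminescent readout (One-Glo luciferase, 30 min room temperature) followed 24 hr compound treatment at 37 C of rPXR cells plated 2,000 per well and preincubated 5hr; qHTS format with compounds delivered in DMSO.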
Sequence of Nuclear receptor subfamily 1 group I member 2 (Rattus norvegicus) (Q9R1A7 whole entry, looked up): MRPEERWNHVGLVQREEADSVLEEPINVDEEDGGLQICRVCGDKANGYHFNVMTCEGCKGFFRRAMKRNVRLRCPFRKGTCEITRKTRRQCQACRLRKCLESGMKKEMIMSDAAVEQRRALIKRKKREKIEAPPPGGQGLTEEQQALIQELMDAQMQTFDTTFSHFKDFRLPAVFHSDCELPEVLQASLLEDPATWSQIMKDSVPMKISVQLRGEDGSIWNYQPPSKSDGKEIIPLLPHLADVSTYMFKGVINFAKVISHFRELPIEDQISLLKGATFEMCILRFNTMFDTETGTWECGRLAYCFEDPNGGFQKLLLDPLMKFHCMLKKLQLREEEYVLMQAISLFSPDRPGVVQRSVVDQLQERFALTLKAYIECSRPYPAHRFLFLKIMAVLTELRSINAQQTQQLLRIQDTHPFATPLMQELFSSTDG

In experiment [9] the target is Nuclear receptor subfamily 1 group I member 2 (Homo sapiens) (UniProt O75469). In words: CYP3A4 induction through human pregnane X receptor (PXR) by small molecules, qHTS assay (AID 1346984). Note: nearly all actives have a fitted effect of over 40% in size. Note: potency is the fitted concentration of half-maximal effect. A digest of the protocol:
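DPX-2 HepG2 cells carrying a PXR response element and CYP3A4-promoter luciferase construct, treated with compounds 24 hr at 37C. Then P450-Glo CYP3A4 Luciferin-IPA substrate (3uM final) for 3 hr at 37C, One-Glo added, luminescence read.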

For experiment [10] the target is unchanged. In words: Human pregnane X receptor (PXR) activation by small molecules, qHTS assay (AID 1346985). Note: nearly all actives have a fitted effect of over 40% in size. A digest of the protocol:
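DPX-2 cells (HepG2 co-transfected with a PXR response element and a CYP3A4-promoter luciferase construct) were seeded at 2,000 per well, rested 5 hr at 37C, then exposed to DMSO-dissolved compounds for 24 hr. Activation was read as luciferase luminescence.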

In experiment [11] the target is Cytochrome P450 2D6 (Homo sapiens) (UniProt P10635). In words: Cytochrome P450 Family 2 Subfamily D Member 6 (CYP2D6) small molecule antagonists: luciferase reporter qHTS assay (AID 1671196). Note: series mostly up to about 120 µM; nearly all actives have a fitted effect of over 50% in size. In a few lines: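 Cell-free P450-Glo system: CYP2D6 with proluciferin substrate was pre-incubated with compound for 10 min, then reacted with NADPH regeneration for 1 h at room temperature. Luciferin product was detected after 20 min, and data were reported as relative luminescence units.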
Sequence of Cytochrome P450 2D6 (Homo sapiens) (P10635 whole entry, looked up): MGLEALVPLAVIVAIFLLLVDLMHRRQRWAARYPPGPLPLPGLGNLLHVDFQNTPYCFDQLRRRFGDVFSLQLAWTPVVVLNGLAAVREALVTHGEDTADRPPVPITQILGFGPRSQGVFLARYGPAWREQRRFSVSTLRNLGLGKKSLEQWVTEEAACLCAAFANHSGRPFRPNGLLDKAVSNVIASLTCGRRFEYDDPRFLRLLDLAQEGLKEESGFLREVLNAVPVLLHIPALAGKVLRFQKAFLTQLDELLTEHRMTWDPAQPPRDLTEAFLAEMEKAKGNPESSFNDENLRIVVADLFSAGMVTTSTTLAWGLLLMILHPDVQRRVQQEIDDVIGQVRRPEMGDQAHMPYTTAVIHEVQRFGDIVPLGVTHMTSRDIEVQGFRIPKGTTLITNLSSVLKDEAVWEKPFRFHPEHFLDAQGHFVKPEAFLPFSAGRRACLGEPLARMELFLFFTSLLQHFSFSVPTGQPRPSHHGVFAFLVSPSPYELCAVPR

For experiment [12], the target named is Cytochrome P450 2C19 (Homo sapiens) (UniProt P33261). The experiment is described as follows: Cytochrome P450 Family 2 Subfamily C Member 19 (CYP2C19) small molecule antagonists: luciferase reporter qHTS assay (AID 1671197). For activity change, negative = inhibition: series mostly up to about 120 µM. Note: nearly all actives have a fitted effect of over 65% in size. Note: potency is the fitted concentration of half-maximal effect. A digest of the protocol:
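Inhibition of CYP2C19 was scored from loss of luminescence in a P450-Glo proluciferin substrate assay, NADPH-started and run 1 h at 37C, with ketoconazole as positive control.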

Experiment [13] deals with Cytochrome P450 2C9 (Homo sapiens) (UniProt P11712). The experiment is described as follows: Cytochrome P450 Family 2 Subfamily C Member 9 (CYP2C9) small molecule antagonists: luciferase reporter qHTS assay (AID 1671198). For activity change, negative = inhibition: series mostly up to about 120 µM. Note: nearly all actives have a fitted effect of over 50% in size. Note: potency is the fitted concentration of half-maximal effect. A digest of the protocol:
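Enzyme-substrate mix preincubated with compound 10 min at room temperature; reaction started with NADPH regeneration solution, 1 h 37C. Luminescent luciferin product read after 20 min detection reagent.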

The target in experiment [14] is Cytochrome P450 1A2 (Homo sapiens) (UniProt P05177). The experiment is described as follows: Cytochrome P450 Family 1 Subfamily A Member 2 (CYP1A2) small molecule antagonists: luciferase reporter qHTS assay (AID 1671199). Note: series mostly up to about 120 µM; nearly all actives have a fitted effect of over 50% in size. A digest of the protocol:
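P450-Glo CYP1A2 enzyme–proluciferin substrate mix with compound 10 min at room temperature, then NADPH regeneration 1 h at room temperature. Luciferin detection reagent added, luminescence read after 20 min; furafylline positive control.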
Background: A reporter such as luciferase makes a cellular process visible.

Experiment [15] concerns the target Voltage-gated inwardly rectifying potassium channel KCNH2 (Homo sapiens) (UniProt Q12809). In words: Human Ether-a-go-go-Related Gene (hERG) channel small molecule antagonists: fluorescence cell-based qHTS assay (AID 1671200). In a few lines:
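Measured: Tl+ flux via fluorescence (480/540 nm) in hERG-expressing U2OS cells after 1 h dye loading at room temperature.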
In general terms: The hERG channel carries a current that helps repolarise heart muscle cells.

In experiment [16] the target is Cytochrome P450 3A4 (Homo sapiens) (UniProt P08684). In words: Cytochrome P450 Family 3 Subfamily A Member 4 (CYP3A4) small molecule antagonists: luciferase reporter qHTS assay (AID 1671201). A digest of the protocol:
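Setup: enzyme-substrate mix, compound pin transfer, 10 min RT. Reaction: NADPH regeneration solution, 1 h RT. Readout: detection reagent stops turnover, luminescence measured after 20 min, expressed in relative luminescence units.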

Molecules are shown by their SMILES. A number with no mark means an inactive call. Records with an inconclusive call do not appear. The source made the active and inactive calls. Unless noted, calls come from the whole dose curve; as a rule, active = well fitted curve in the direction sought with a large enough effect in the repeat runs; inconclusive = weak or mixed curves; inactive = no such curve, though single readings can be large; an effect the other way counts as inactive or inconclusive.
% is set by controls: 0 for no effect and ±100 for the full control effect.

Sequence of Cytochrome P450 2C9 (Homo sapiens) (P11712 whole entry, looked up): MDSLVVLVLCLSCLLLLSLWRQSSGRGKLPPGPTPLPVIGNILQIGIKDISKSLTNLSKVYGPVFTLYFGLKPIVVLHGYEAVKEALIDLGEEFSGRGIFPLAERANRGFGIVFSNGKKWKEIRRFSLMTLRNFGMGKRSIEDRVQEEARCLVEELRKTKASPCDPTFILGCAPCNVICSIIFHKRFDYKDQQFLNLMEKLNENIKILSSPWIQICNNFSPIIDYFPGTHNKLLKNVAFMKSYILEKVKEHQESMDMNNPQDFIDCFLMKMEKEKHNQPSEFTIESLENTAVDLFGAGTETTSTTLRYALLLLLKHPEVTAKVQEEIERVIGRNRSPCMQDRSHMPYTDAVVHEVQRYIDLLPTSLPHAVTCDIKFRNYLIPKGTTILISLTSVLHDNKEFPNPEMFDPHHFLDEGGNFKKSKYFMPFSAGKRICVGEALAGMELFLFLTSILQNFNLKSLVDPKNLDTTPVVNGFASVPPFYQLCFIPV
Sequence of Voltage-gated inwardly rectifying potassium channel KCNH2 (Homo sapiens) (Q12809 whole entry, looked up): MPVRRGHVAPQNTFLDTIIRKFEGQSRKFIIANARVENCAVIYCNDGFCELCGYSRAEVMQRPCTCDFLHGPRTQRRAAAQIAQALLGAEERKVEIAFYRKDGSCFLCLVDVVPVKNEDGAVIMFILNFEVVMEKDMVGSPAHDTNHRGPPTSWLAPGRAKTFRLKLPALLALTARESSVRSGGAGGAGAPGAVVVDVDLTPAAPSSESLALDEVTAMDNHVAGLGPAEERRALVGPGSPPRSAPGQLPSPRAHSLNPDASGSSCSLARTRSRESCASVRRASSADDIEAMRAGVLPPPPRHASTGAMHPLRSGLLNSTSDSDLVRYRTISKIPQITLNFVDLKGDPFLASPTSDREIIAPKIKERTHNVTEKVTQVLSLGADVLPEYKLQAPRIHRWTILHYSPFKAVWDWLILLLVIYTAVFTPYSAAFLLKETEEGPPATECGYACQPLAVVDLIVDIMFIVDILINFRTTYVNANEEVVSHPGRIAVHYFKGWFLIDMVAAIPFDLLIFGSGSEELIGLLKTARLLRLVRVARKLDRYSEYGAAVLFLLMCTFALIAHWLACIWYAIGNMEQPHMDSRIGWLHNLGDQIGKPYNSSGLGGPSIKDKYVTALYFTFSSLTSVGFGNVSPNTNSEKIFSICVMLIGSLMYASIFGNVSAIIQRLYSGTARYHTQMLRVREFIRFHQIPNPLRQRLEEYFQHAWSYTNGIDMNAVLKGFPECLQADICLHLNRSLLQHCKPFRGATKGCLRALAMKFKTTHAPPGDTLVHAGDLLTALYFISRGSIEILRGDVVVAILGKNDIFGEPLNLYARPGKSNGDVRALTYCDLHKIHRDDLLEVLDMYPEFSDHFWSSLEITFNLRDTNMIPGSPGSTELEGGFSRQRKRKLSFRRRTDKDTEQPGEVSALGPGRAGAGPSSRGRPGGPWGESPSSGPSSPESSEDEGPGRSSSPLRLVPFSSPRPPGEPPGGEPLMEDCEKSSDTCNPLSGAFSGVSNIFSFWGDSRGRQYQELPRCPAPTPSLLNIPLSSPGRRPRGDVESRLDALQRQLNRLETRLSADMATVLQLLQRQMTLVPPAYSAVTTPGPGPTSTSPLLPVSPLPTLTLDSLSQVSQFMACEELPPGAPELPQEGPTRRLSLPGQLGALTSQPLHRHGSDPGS
Sequence of Cytochrome P450 3A4 (Homo sapiens) (P08684 whole entry, looked up): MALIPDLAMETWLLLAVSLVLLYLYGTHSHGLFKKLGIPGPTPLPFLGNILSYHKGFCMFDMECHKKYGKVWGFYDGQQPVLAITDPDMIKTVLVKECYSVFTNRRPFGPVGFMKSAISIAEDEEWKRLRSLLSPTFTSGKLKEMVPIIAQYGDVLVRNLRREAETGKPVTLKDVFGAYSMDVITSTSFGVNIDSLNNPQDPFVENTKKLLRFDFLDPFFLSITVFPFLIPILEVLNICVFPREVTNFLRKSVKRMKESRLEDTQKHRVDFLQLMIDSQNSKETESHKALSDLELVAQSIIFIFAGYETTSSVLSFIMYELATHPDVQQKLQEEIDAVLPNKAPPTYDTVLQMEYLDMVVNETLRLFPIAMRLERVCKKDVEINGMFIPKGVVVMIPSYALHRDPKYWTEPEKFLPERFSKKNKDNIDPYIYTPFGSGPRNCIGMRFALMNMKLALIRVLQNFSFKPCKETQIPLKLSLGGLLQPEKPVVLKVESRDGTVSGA
Sequence of Cytochrome P450 2C19 (Homo sapiens) (P33261 whole entry, looked up): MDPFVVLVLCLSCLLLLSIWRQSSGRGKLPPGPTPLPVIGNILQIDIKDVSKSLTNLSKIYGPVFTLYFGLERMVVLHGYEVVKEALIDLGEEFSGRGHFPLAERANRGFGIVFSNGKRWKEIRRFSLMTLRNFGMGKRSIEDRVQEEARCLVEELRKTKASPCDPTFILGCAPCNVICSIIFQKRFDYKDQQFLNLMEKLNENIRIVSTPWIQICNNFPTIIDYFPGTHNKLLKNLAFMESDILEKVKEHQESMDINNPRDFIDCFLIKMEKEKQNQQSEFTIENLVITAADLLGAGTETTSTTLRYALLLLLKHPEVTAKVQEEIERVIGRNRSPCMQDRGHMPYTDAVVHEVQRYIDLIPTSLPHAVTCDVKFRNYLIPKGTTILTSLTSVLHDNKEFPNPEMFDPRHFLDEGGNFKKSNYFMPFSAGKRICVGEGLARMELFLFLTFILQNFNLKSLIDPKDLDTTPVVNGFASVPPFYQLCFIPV
Sequence of Cytochrome P450 1A2 (Homo sapiens) (P05177 whole entry, looked up): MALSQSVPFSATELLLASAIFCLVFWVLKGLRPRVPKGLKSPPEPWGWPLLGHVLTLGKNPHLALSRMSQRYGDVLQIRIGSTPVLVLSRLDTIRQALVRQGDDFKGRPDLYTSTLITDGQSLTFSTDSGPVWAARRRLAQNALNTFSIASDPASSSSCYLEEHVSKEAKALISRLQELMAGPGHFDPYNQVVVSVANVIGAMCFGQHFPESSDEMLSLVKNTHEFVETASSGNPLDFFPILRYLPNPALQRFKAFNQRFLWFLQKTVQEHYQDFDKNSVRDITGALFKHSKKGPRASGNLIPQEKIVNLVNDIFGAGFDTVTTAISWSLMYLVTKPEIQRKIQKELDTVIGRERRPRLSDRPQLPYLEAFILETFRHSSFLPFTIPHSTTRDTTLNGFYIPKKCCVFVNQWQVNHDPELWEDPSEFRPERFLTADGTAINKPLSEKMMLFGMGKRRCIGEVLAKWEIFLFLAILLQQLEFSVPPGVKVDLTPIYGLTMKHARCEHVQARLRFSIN
Sequence of Nuclear receptor subfamily 1 group I member 2 (Homo sapiens) (O75469 whole entry, looked up): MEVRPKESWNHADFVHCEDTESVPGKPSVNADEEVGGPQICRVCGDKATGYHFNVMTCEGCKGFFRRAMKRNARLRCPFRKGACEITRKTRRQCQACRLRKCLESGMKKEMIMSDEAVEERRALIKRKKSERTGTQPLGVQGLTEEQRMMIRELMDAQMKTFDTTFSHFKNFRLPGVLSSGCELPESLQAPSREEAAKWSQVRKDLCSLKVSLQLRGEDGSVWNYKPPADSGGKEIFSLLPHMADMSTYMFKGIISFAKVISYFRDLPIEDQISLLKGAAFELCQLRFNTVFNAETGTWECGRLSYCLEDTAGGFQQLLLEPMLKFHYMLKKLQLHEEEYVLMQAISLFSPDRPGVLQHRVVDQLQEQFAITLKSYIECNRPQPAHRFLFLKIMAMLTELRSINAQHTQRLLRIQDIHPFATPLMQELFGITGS

As to `CC1=C(C)C(=O)C(C(CCCCCC(=O)O)c2ccccc2)=C(C)C1=O` (stereo unspecified), the molecule was classed as inactive in [1]. Moreover, the Potency result in [2], in [3], in experiment [5], in experiment [6], in [7] and in [10] was “inactive” each time. In addition, the Potency result in experiment [11], in [14], in experiment [15] and in [16] was “inactive” in each case. In addition, the Potency was 26.6 µM (active) in [4], 10 µM (active) in experiment [9], 24.5 µM (active) in [12] and 17.4 µM (active) in experiment [13]. In addition, the max activation in experiment [8] is -6.02%.
Consider `CCCC(=O)OCc1ccccc1`, for which the result in experiment [1] was inactive. The Potency result in experiment [2], in [3], in [4], in experiment [5], in experiment [6] and in [7] was “inactive” each time. The Potency result in experiment [11], in experiment [12], in [13], in [14], in [15] and in [16] was “inactive” in each case.
On to `C=CC(O)CCCCC` (stereo unspecified), for which the result in experiment [1] was inactive. In addition, the Potency entry in [2], in experiment [3], in experiment [4], in experiment [5], in experiment [6] and in experiment [7] was “inactive” throughout. Besides, the Potency entry in experiment [11], in experiment [12], in [13], in [14] and in experiment [16] was “inactive” throughout.
For `C/C=C1\[C@H]2C=C(C)C[C@]1(N)c1ccc(=O)[nH]c1C2`, the result in experiment [1] was inactive. Moreover, the Potency entry in [2], in experiment [3], in experiment [4], in experiment [5], in experiment [6] and in [7] was “inactive” throughout. Moreover, the Potency entry in experiment [9], in experiment [10], in [11], in experiment [13], in experiment [14] and in experiment [15] was “inactive” each time. The Potency entry in experiment [16] was “inactive”. Moreover, in [8], the max activation is -1.47%.
Regarding `O=C(O)c1ccc2cc(O)ccc2c1`, the molecule was called inactive in experiment [1]. Also, the Potency entry in [2], in experiment [3], in experiment [4], in [5], in experiment [6] and in [7] was “inactive” each time. Further, the Potency entry in experiment [13], in experiment [14], in [15] and in experiment [16] was “inactive” in each case.
On to `C=Cc1ccc(C=C)cc1`, for which the molecule was classed as inactive in experiment [1]. The Potency result in experiment [2], in experiment [3], in experiment [4], in [5], in experiment [6] and in experiment [7] was “inactive” each time. For the same molecule, the Potency entry in experiment [11], in experiment [13], in experiment [14] and in [15] was “inactive” each time.
Take `O=[N+]([O-])c1ccc(Cl)cc1Cl`: the result in [1] was inactive. Also, the Potency entry in experiment [2], in experiment [3], in experiment [4], in [5], in experiment [6] and in [7] was “inactive” each time. Moreover, the Potency entry in experiment [12], in experiment [13], in experiment [15] and in experiment [16] was “inactive” each time.
With `c1ccc(-c2ccc(-c3ccccc3)cc2)cc1`, in [1], the activation is 0.249% [at 11.8 µM]. In addition, the activity change, negative = cytotoxicity in experiment [2] was 0.816% [at 19 µM]; in experiment [4], 11.6% [at 19 µM]; in [6], 6.27% [at 19 µM]. In experiment [3], the caspase activation is -3.46% [at 19 µM]. Moreover, in experiment [5], the caspase-3/7 activation is -1.92% [at 19 µM]. For the same molecule, in [7], the Potency is 1.77 µM (active). The activity change, negative = inhibition in experiment [11] was -3.95% [at 23.6 µM]; in experiment [13] it was -16.3% [at 23.6 µM]; in [15], 1.54% [at 15.8 µM]; in experiment [16] it was -14.7% [at 23.6 µM].
With `O=C(O)CCc1nc2ccccc2[nH]1`, the molecule was classed as inactive in [1]. The Potency entry in [2], in experiment [3], in experiment [4], in [5], in experiment [6] and in experiment [7] was “inactive” throughout. In addition, the Potency result in [11], in [13], in experiment [14] and in experiment [16] was “inactive” in each case.

These data come from PubChem BioAssay (Tox21).
